From PubChem BioAssay
Only some compounds are listed: those with a hit (about 17% of all), similar ones and a draw of the others.
TDP1 inh – inhibitors of human tyrosyl-DNA phosphodiesterase TDP1. Q9NUW8. recombinant TDP1, AlphaScreen DNA substrate cleavage. Potency, µM (titrated, usually from 130 µM), inactives show at the highest dose activity change, negative = inhibition, actives largely listed as inhibitors. 350,000 tested, 0.28% active. AID 485290; note: % is set by controls: 0 for no effect and ±100 for the full control effect; nearly all actives have a fitted effect of over 40% in size
Target sequence (Q9NUW8 whole entry, looked up): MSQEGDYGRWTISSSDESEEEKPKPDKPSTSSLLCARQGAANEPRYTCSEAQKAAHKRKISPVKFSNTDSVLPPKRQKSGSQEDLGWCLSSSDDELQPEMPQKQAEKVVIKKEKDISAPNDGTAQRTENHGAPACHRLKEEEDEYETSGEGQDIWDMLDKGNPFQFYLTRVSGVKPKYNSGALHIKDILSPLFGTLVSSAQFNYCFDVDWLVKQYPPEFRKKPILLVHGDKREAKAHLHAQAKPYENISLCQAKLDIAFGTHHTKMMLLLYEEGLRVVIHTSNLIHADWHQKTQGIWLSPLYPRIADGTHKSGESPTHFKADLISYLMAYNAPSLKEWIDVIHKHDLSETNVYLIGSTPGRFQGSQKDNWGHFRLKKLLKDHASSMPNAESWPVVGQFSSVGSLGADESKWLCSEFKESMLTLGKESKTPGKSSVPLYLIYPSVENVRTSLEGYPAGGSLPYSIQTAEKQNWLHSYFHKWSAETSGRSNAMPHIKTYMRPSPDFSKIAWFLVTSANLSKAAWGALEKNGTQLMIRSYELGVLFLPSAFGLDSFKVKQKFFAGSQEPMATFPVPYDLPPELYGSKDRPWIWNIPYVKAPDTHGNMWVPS
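AlphaScreen read-out: signal falls as enzyme removes the 3' tyrosine-FITC from a 5'-biotinylated DNA oligo (15 nM, 5 min, RT). Enzyme was E. coli-made recombinant Tdp1 at 1 nM, exposed to compound for 15 min beforehand; beads 10 ug/ml, 10 min.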
ClpP mod – qHTS Assay for Activators of ClpP. purified B. subtilis ClpP, FRET peptide cleavage, 20 min. AID 651965, 2013. 340,000 tested, 1.9% active. Potency, µM (series often up to 57.5 µM), for the others: top-dose activity change, negative = active; active = well fitted falling curve with a large enough effect; inconclusive = small, poorly fitted or top-dose-only effect; inactive = no such curve, though single readings can be large or run the other way; note: the source files actives as falling curves though it sought activators and does not explain the sign; nearly all actives have a fitted effect of over 65% in size
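FRET quenching reversal measured ClpP activation: 10 microg/mL B. subtilis ClpP at pH 8 with the FRET-FV decapeptide, read at 430 nm after 320 nm excitation. The 20-min minus 0-min signal was scaled between DMSO/no-enzyme wells and ADEP (5.8 microM final).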
DT40 TDP1 CPT – growth inhibition of DT40 Tdp1-/-;hTDP1 cells with camptothecin (screen for TDP1 inhibitors); chicken DT40 Tdp1-/-;hTDP1 cells + 20 nM CPT, ATP luminescence, 48 h; Potency, µM (highest dose often 46.2 µM), for the others: at the highest dose activity change, negative = growth inhibition, usual class: inhibitors; 420,000 tested, 12% active; AID 686979; note: % is set by controls: 0 for no effect and ±100 for the full control effect; nearly all actives have a fitted effect of over 55% in size
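Chicken DT40 Tdp1-/- cells stably complemented with human TDP1 were seeded at 400 cells/well in medium containing 20 nM camptothecin, exposed to pin-transferred compounds, and grown at 37 °C for at least 48 hr. Viability was read as ATP luminescence.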
TDP1 cell noCPT – qHTS for Inhibitors of human tyrosyl-DNA phosphodiesterase 1 (TDP1): qHTS in cells in absence of CPT; 420,000 tested, 15% active; DT40 Tdp1-/- hTDP1 cells, no CPT, ATP luminescence, 48 h; Potency, µM (titrated, usually from 46.2 µM), without a hit: at the top dose activity change, negative = growth inhibition, hits mostly inhibitors; note: % is set by controls: 0 for no effect and ±100 for the full control effect; nearly all actives have a fitted effect of over 55% in size
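No-CPT arm: Tdp1-/-;hTDP1 DT40 cells (400/well) plus compounds, incubated ≥48 hr at 37 °C. Readout CellTiter-Glo luminescence.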
* hit, by the source's call. Unless noted, calls come from the whole dose curve; as a rule, active = well fitted curve in the direction sought with a large enough effect; inconclusive = small, poorly fitted or top-dose-only effect, or another doubt; inactive = no such curve, though single readings can be large; an effect the other way counts as inactive or inconclusive. Potency is the fitted concentration of half-maximal effect.

What do the screens show for `CCc1ccccc1N(CC(=O)NCc1ccco1)C(=O)c1snc(C(N)=O)c1N`?
TDP1 inh: -9%; ClpP mod: inconclusive; DT40 TDP1 CPT: inconclusive; TDP1 cell noCPT: 18µM*

How did CCOC(=O)c1nc2c(ccc3ccccc32)cc1C do in these assays?
DT40 TDP1 CPT: 14%; TDP1 cell noCPT: -9%

Results for COc1cccc(C2=Nn3c(nnc3-c3ccc(OC)cc3OC)SC2)c1 ?
TDP1 inh: 11%

Results for Cc1nn(-c2ccccc2)c(Cl)c1CN(C(=O)CCl)c1ccc(Cl)cc1 ?
TDP1 inh: 1%; ClpP mod: 0%; DT40 TDP1 CPT: 7.3µM*; TDP1 cell noCPT: 6.5µM*

How did COc1ccccc1N(CC(O)COc1ccc(C)cc1)S(=O)(=O)c1ccccc1 (stereo not drawn) do in these assays?
TDP1 inh: -3%; ClpP mod: -3%; DT40 TDP1 CPT: -5%; TDP1 cell noCPT: inconclusive

How did O=C(NN1C(=O)c2ccccc2C1=O)c1ccc2c(c1)C(=O)N(CC1CCCO1)C2=O (stereo not drawn) do in these assays?
DT40 TDP1 CPT: -11%; TDP1 cell noCPT: -14%

How did COc1ccccc1-n1cnnc1SCC(=O)c1cc(C)n(Cc2cccs2)c1C do in these assays?
TDP1 inh: 10%; ClpP mod: 3%; DT40 TDP1 CPT: inconclusive; TDP1 cell noCPT: inconclusive

Results for CCc1noc(C)c1C(=O)N(CCOC)c1c(N)n(CC(C)C)c(=O)[nH]c1=O ?
TDP1 inh: -10%; ClpP mod: -2%; DT40 TDP1 CPT: -9%; TDP1 cell noCPT: 20%

What do the screens show for `COCCCN1CN(S(=O)(=O)c2ccc(C)cc2C)c2nc3ccccc3nc21`?
TDP1 inh: 1%; ClpP mod: -4%; DT40 TDP1 CPT: -5%; TDP1 cell noCPT: -4%

What do the screens show for `COc1cccc(-c2nc(CS(=O)(=O)CC(=O)NCCc3cc(OC)ccc3OC)c(C)o2)c1`?
TDP1 inh: 6%; DT40 TDP1 CPT: -22%; TDP1 cell noCPT: 18µM*

Results for OC(CNc1nc(-c2cccnc2)nc2ccccc12)c1ccccc1 (stereo not drawn) ?
TDP1 inh: 5%; DT40 TDP1 CPT: 15µM*; TDP1 cell noCPT: 23µM*

How did COc1ccc(OC)c(CNC(=O)CCc2c(C)nc3c(c2C)c(=O)n(C)c(=O)n3C)c1 do in these assays?
TDP1 inh: -1%; ClpP mod: -7%; DT40 TDP1 CPT: -23%; TDP1 cell noCPT: inconclusive

What do the screens show for `Cn1c(=O)c2cc(C(=O)NCCCN3CCN(c4ccccc4F)CC3)sc2c2ccccc21`?
TDP1 inh: 0%; ClpP mod: inconclusive; DT40 TDP1 CPT: 3.7µM*; TDP1 cell noCPT: 3.7µM*

Results for O=C(NNC(=O)c1ccccc1O)c1ccc(Cl)cc1 ?
TDP1 inh: 3%; ClpP mod: 1%; DT40 TDP1 CPT: 18µM*; TDP1 cell noCPT: 16µM*

What do the screens show for `Cc1ccc(S(=O)(=O)Cc2ccccc2Cl)cc1`?
TDP1 inh: -1%; ClpP mod: 0%; DT40 TDP1 CPT: inconclusive; TDP1 cell noCPT: 21µM*

What do the screens show for `CCOc1ccccc1N1CC(c2nc3ccccc3n2CCCCOc2ccccc2)CC1=O` (stereo not drawn)?
TDP1 inh: 5%; ClpP mod: 6%; DT40 TDP1 CPT: -7%; TDP1 cell noCPT: -8%

What do the screens show for `O=C1C[C@@H]2c3c(cccc3CN1Cc1ccc(Br)cc1)C[C@@H](O)[C@H]2O`?
ClpP mod: 1%; DT40 TDP1 CPT: -2%; TDP1 cell noCPT: -22%

What do the screens show for `Cc1cc(OC(C)C(=O)NCCc2c[nH]c3ccccc23)c2c(C)cc(=O)oc2c1` (stereo not drawn)?
ClpP mod: 0%; DT40 TDP1 CPT: 16µM*; TDP1 cell noCPT: inconclusive

Results for O=C(Nc1ccc(F)cc1)C1CCCN(S(=O)(=O)c2cccc3cccnc23)C1 (stereo not drawn) ?
TDP1 inh: 2%; ClpP mod: -7%; DT40 TDP1 CPT: inconclusive; TDP1 cell noCPT: inconclusive

Results for O=C(CC1CCCC1)NCCS(=O)(=O)N1CCN(c2ccccc2F)CC1 ?
TDP1 inh: 0%; ClpP mod: 1%; DT40 TDP1 CPT: inconclusive; TDP1 cell noCPT: inconclusive

What do the screens show for `Cc1ccc(-n2[nH]c(C)c(C=Nc3ccc4[nH]c(=O)[nH]c4c3)c2=O)cc1`?
TDP1 inh: 2%; ClpP mod: -1%; DT40 TDP1 CPT: 16µM*; TDP1 cell noCPT: 16µM*

What do the screens show for `CCCCN(CC)CCCNC(=O)c1cc2c(=O)[nH]c3ccccc3c2s1`?
TDP1 inh: 2%; ClpP mod: 1%; DT40 TDP1 CPT: inconclusive; TDP1 cell noCPT: 23µM*

What do the screens show for `COc1ccc(CCNc2nc(SCc3cccc(F)c3)nc3ccccc23)cc1OC`?
TDP1 inh: -1%; ClpP mod: 0%; DT40 TDP1 CPT: 16µM*; TDP1 cell noCPT: inconclusive

How did COC(=O)C1CCN(C(=O)COC(=O)c2ccc(OC)c(S(=O)(=O)N3CCCc4ccccc43)c2)CC1 do in these assays?
TDP1 inh: 0%; ClpP mod: -5%; DT40 TDP1 CPT: -18%; TDP1 cell noCPT: 0.41µM*

What do the screens show for `Cn1c(-c2ccccc2)c(CCO)c2ccccc21`?
TDP1 inh: 4%; ClpP mod: 28µM*; DT40 TDP1 CPT: -15%; TDP1 cell noCPT: -25%

What do the screens show for `CC[C@@H](C(=O)[C@@H](C)[C@@H](O)[C@H](C)CCc1ccc(C)c(O)c1C(=O)O)[C@H]1O[C@](CC)([C@H]2CC[C@](O)(CC)[C@H](C)O2)C[C@@H]1C`?
ClpP mod: -29%; DT40 TDP1 CPT: 2.6µM*; TDP1 cell noCPT: 2.3µM*

How did CCc1ccc(NC(=O)c2sc3ncnc(N(C)C4CCCCC4)c3c2C)cc1 do in these assays?
TDP1 inh: -3%; ClpP mod: -16%; DT40 TDP1 CPT: 18µM*; TDP1 cell noCPT: 21µM*

Results for O=C(O)c1cc2c(s1)-c1ccccc1OC2 ?
TDP1 inh: -6%; ClpP mod: inconclusive; DT40 TDP1 CPT: -23%; TDP1 cell noCPT: -22%

What do the screens show for `CC(C)Cc1ccc(C(C)C(N)=NCCc2ccccc2)cc1` (stereo not drawn)?
DT40 TDP1 CPT: inconclusive; TDP1 cell noCPT: 21µM*

Results for COc1ccc(C(=O)C2CCCN(Cc3c(O)cccc3OC)C2)cc1OC (stereo not drawn) ?
DT40 TDP1 CPT: inconclusive; TDP1 cell noCPT: 7.3µM*

What do the screens show for `CNc1ccc2ncc(-c3cccc(C(=O)N(C)C)c3)n2n1`?
ClpP mod: 5%; DT40 TDP1 CPT: inconclusive; TDP1 cell noCPT: 12µM*

Results for CCOC(=O)c1[nH]c2ccc(OC)cc2c1NC(=O)OC ?
TDP1 inh: 3%; ClpP mod: 28µM*; DT40 TDP1 CPT: 3%; TDP1 cell noCPT: -7%

Results for Cn1cc([N+](=O)[O-])c(C(=O)Nc2ccc3nc(-c4ccccc4)[nH]c3c2)n1 ?
TDP1 inh: 3%; ClpP mod: inconclusive; DT40 TDP1 CPT: inconclusive; TDP1 cell noCPT: 18µM*

How did COc1cc(C2C(C(=O)Nc3ccccc3)=C(C)Nc3nc(SCC(=O)c4ccc(C)cc4)nn32)ccc1O (stereo not drawn) do in these assays?
TDP1 inh: 1%; ClpP mod: 2%; DT40 TDP1 CPT: 0%; TDP1 cell noCPT: -5%
